The results in this text go back to PubChem BioAssay (EPA / NIEHS).

The structures appear in SMILES notation. Calls of active or inactive are those of the source. The calls were made as follows: active = hit-call score of the fitted dose curve at least 0.9, where 1 is the maximum; inactive = score below 0.9.

A short description of the assay: BSK_KF3CT_SRB: Viability Assessment in the BioMAP Diversity Plus: KF3CT Assay (AID 2283069).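 Also: fitted for both signal gain and loss against DMSO baseline.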 To be noted: primary human keratinocytes with fibroblasts. Here is the method:
BSK_KF3CT is a cell-based, multiplexed-readout assay that uses keratinocytes and foreskin fibroblasts, a human skin primary cell co-culture, with measurements taken at 24 hours after chemical dosing in a 96-well plate.BSK_KF3CT_SRB is an assay component measured in the BSK_KF3CT assay. It measures 0.1% sulforhodamine related to cell death using Sulforhodamine staining technology.Data from the assay component BSK_KF3CT_SRB was analyzed into 1 assay endpoint. This assay endpoint, BSK_KF3CT_SRB, was analyzed with bidirectional fitting relative to DMSO as the negative control and baseline of activity. Using a type of viability reporter, gain or loss-of-signal activity can be used to understand changes in the signaling. Furthermore, this assay endpoint can be referred to as a primary readout, because this assay has produced multiple assay endpoints where this one serves a signaling function. To generalize the intended target to other relatable targets, this assay endpoint is annotated to the cell morphology intended target family, where the subfamily is cell conformation.
The levels of cell surface (or secreted, indicated by the prefix "s") biomarker endpoints were measured by ELISA. Overt cytotoxicity to cells in confluent adherent cultures (all systems other than the BT system) was assessed by measuring total protein levels using sulforhodamine B (SRB) staining in parallel cultures at the time of biomarker measurements, indicated as SRB endpoints. For proliferation assays for adherent cell types, individual cell types are cultured at sub-confluence and relative cell numbers quantified by SRB staining at time points optimized for each system (48 h: 3C and CASM3C systems; 72 h: BT and HDF3CGF systems; 96 h: SAg system). SRB was performed by staining cells with 0.1% SRB after fixation with 10% TCA and reading wells at 560 nm.Viability and proliferation of PBMC (T cells) was quantified by Alamar Blue reduction for the SAg and BT systems. For PBMC viability (referred to as PBMC Cytotoxicity within the assay endpoint names), cells were plated (75,000/well in a 96-well plate) and then chemical samples added for 1 h before addition of activators, SEB and TSST-1 (20 ng/mL final concentration each). Cells were incubated for 90 h. Then, Alamar Blue (20 uL/well) (Invitrogen, Cat DAL1100) was added for 6 h, and the plates were read with a fluorescence microplate reader at 546/580 nm (excitation/emission). For PBMC proliferation, cells were plated and activated as above but incubated for only 16 h prior to addition of Alamar Blue. Plates were read after 6 h.
Take `COC(=O)c1c(Cl)c(Cl)c(C(=O)OC)c(Cl)c1Cl`: the outcome was inactive.

With `CCOC(=O)COc1ccc2c(c1)CC(NCC(O)c1cccc(Cl)c1)CC2` (stereo not given), the outcome was inactive.

Consider `On1ccccc1=S`, for which the AC50 is 6.33 µM (active).

Consider `CCCC(=O)OCC`, for which the result was inactive.

With `CCn1nc(Cc2ccccc2)cc1C1CCN(C[C@H]2C[C@H](N(C)[C@@H](C(=O)O)C(C)C)C[C@@H]2c2cccc(F)c2)CC1`, the outcome was inactive.

Regarding `CCCCC(CC)COC(=O)c1ccc(C(=O)OCC(CC)CCCC)cc1` (stereo not given), the result was inactive.

As for `CN(C)c1ccc(Cc2ccc(N(C)C)cc2)cc1`, the outcome was inactive.

As for `CCOC(=O)CC(CC(=O)OCC)(OC(C)=O)C(=O)OCC`, the result was inactive.

As to `O=P(OC(CCl)CCl)(OC(CCl)CCl)OC(CCl)CCl`, the outcome was inactive.

Consider `C1=CCCC=CCCC=CCC1`, for which the result was inactive.

In the case of `CCOc1cccc(-n2cc(C(=O)N3CCN(c4cc(C(=O)O)c5ccccc5c4)CC3)nc2-c2ccc(C)cc2)c1`, the AC50 was 21.3 µM (active).

As for `NC(=O)NO`, the result was inactive.

In the case of `Cc1[nH]cnc1C[C@H]1CCc2c(C)c3ccccc3n2C1=O`, the outcome was inactive.

Consider `CCCCCCCCCCCCCCCO`, for which the outcome was inactive.

As for `O=C(OC[C@H]1O[C@@H](OC(=O)c2cc(O)c(O)c(OC(=O)c3cc(O)c(O)c(O)c3)c2)[C@H](OC(=O)c2cc(O)c(O)c(OC(=O)c3cc(O)c(O)c(O)c3)c2)[C@@H](OC(=O)c2cc(O)c(O)c(OC(=O)c3cc(O)c(O)c(O)c3)c2)[C@@H]1OC(=O)c1cc(O)c(O)c(OC(=O)c2cc(O)c(O)c(O)c2)c1)c1cc(O)c(O)c(OC(=O)c2cc(O)c(O)c(O)c2)c1`, the outcome was inactive.

Take `O=C1CCCCCN1`: the result was inactive.

As to `O=C(NS(=O)(=O)/C=C/c1ccccc1)c1ccc(F)cc1Cl`, the outcome was inactive.

For `CC(C)=CCCC(C)=CC=O`, the outcome was inactive.

As to `CNCc1ccc(NC(=O)c2c[nH]c3c2C(=O)CCC3)cc1`, the outcome was inactive.

`CC(C)=CCC/C(C)=C/CO`: the result was inactive.

Turning to `O=C(O)CC(O)C(=O)O` (stereo not given), the outcome was inactive.

Turning to `CCCCCCCCCCCCc1ccccc1`, the outcome was inactive.

Consider `Fc1ccccc1[C@@H](F)COC1CCC(Nc2ncnc3[nH]ncc23)CC1` (stereo not given in full), for which the result was inactive.

With `CC[C@H](C)C(=O)O[C@H]1C[C@@H](C)C=C2C=C[C@H](C)[C@H](CC[C@@H]3C[C@@H](O)CC(=O)O3)[C@H]21`, the AC50 was 31.7 µM (active).

As for `COc1ccc2sc(C(=O)Nc3nnn[nH]3)c(OC(C)C)c2c1`, the AC50 was 26.1 µM (active).

Take `Cc1ccc(S(=O)(=O)O)cc1C`: the result was inactive.

Take `CCOCCOCCOCCO`: the outcome was inactive.

Consider `CC1(C)C(=O)N(Br)C(=O)N1Br`, for which the result was inactive.

Regarding `CC/C(=C\C(=N/O)C(N)=O)C(C)[N+](=O)[O-]` (stereo not given), the result was inactive.

On to `CCCCC(CC)COC(=O)CCCCCCCCC(=O)OCC(CC)CCCC` (stereo not given), for which the outcome was inactive.

On to `Nc1nc2ncc(CNc3ccc(C(=O)N[C@@H](CCC(=O)O)C(=O)O)cc3)nc2c(=O)[nH]1`, for which the result was inactive.

As to `CCOCCO`, the outcome was inactive.

For the compound `Nc1cccc(N)c1`, the result was inactive.

Turning to `CC(C)CCO`, the result was inactive.

As to `CCOC(=O)c1ccc(C2CCC(NC[C@H](O)COc3ccc(O)c(NS(C)(=O)=O)c3)CC2)cc1` (stereo not given in full), the outcome was inactive.

As for `CC(=O)OC[C@H]1O[C@@](COC(C)=O)(O[C@H]2O[C@H](COC(C)=O)[C@@H](OC(C)=O)[C@H](OC(C)=O)[C@H]2OC(C)=O)[C@@H](OC(C)=O)[C@@H]1OC(C)=O`, the result was inactive.

As for `CCc1cc(SCc2sc(-c3ccc(C(F)(F)F)cc3)nc2CN2CCN(c3ccc(OC)cc3)CC2)ccc1OCC(=O)O`, the AC50 was 3.42 µM (active).

With `CC(C)=CCCC(C)CCO` (stereo not given), the outcome was inactive.

Regarding `CC(C)c1cccc(C(C)C)c1N1C(=O)c2ccc(O)cc2C1=O`, the AC50 was 29.1 µM (active).

With `CC(C)=CCC/C(C)=C\CO`, the outcome was inactive.

What is called AC50 is the concentration at which the activity in the assay is half-maximal.
